Laboratory results published in PubChem BioAssay AID463173 (ICCB-Longwood Screening Facility, Harvard Medical School, 2010).
The campaign covered roughly 52,000 compounds. About 4,300 (8.3%) were called active. The entries come from a sample that favours actives as a whole. Values without a mark were called inactive. No stated cut-off is given here; in the data, active means survival mostly below about 52% (no sharp cut-off); inactive means mostly above about 56%.

These compounds were tested on DeltatarO mutant (assay: growth inhibition of S. aureus wild type versus tarO mutant, primary screen, teichoic acid synthesis inhibitors, RN4220, OD600 (AID 463173)). Conditions: OD600, 18 h, active compounds read low, screened at 18.75 µg/mL (by protocol).
Compound `COc1cc(Cl)c(NC(=O)c2cc(S(=O)(=O)N3CCCCC3)c[nH]2)c(OC)c1` has a survival of 119%. Work on `O=C(Cn1cnc(S(=O)(=O)N2CCCC2)c1)Nc1cccc(F)c1` yielded a survival of 91%. With `CCOC(=O)c1ccc(NC(=O)CSc2nnc3c4ccccc4n(CC)c3n2)cc1` the survival was 72%. With `CCOC(=O)c1c(-c2ccccc2)oc2ccc(N(C(C)=O)S(=O)(=O)c3ccc(C)cc3)cc12` the survival was 62%. With `COc1ccc(CNC(=O)c2cc3c(=O)n(C)c4ccccc4c3n2C)cc1` the survival was 89%. `O=C(CSc1nccn1Cc1ccccc1)NCc1ccccc1Cl` gave a survival of 92%. With `COc1ccccc1NC(=O)CCCOc1cc(=O)n(C)c2ccccc12` the survival was 114%. Work on `CC(C)c1ccc(NC(=O)CCn2c(=O)c3cccn3c3ccccc32)cc1` yielded a survival of 57%. `CCCC(=O)N1CC(=O)Nc2ccc(Cl)cc2C1c1ccccc1` (centres undefined) was tested, and the survival was 69%. With `Cc1cc(-c2ccc(S(=O)(=O)Nc3cccc(Cl)c3C)cc2)on1` the survival was 94%. `COc1cc(OC)c(NC(=O)c2noc3c2CSc2ccccc2-3)cc1Cl` gave a survival of 69%. `CCn1c2c(c(=O)n3ncc(C(=O)Nc4ccc(C(=O)OC)cc4)c13)CN(Cc1ccc(OC)cc1)CC2` gave a survival of 81%. In the case of `CC(C)(C)c1ccc(CN(Cc2ccco2)Cc2nnnn2C2CCCCC2)cc1`, the survival is reported as 105%. `COc1ccc(OC)c(NC(=O)CSc2cn(CC(=O)N3CCCCCC3)c3ccccc23)c1` showed a survival of 85%. Work on `CCOCCc1nn2c(=O)cc(COC(=O)COc3ccccc3Cl)nc2s1` yielded a survival of 88%. With `Cc1sc2ncn(CC(=O)N3CCN(c4cccc(Cl)c4)CC3)c(=O)c2c1S(=O)(=O)N1CCC(C)CC1` the survival was 149%. For `Cc1c(Cl)cccc1NC(=O)c1cc(-c2cccc(Cl)c2)on1`, the survival was 61%. In the case of `COc1ccc(CCNC(=O)CCCn2c(=O)c3cccn3c3ccc(F)cc32)cc1OC`, the survival is reported as 43% (active). `CC1CCc2c(sc3ncnc(NCCOCCO)c23)C1` (centres undefined) gave a survival of 98%. Compound `Cn1cc(CN(C(=O)Nc2ccc(Cl)c(Cl)c2)C2CCCCC2)c2ccccc21` has a survival of 51%. Work on `CN1CCN(C(c2ccccc2Cl)c2sc3nc(-c4ccco4)nn3c2O)CC1` (centres undefined) yielded a survival of 131%. `CCOc1ccc(N(C(=O)c2ccc(OC)cc2)S(=O)(=O)c2ccc3c(c2)n(C)c(=O)n3C)cc1` was tested, and the survival was 37% (active). Compound `Cc1cccc(-c2cc3nc(C)cc(NCCCn4ccnc4)n3n2)c1` has a survival of 88%. Work on `CCOc1ccc(N2CC(c3nc4ccccc4n3CC(C)C)CC2=O)cc1` (centres undefined) yielded a survival of 56%. `Cc1cccc(OCCn2c(SCC(N)=O)nc3ccccc32)c1` was tested, and the survival was 121%. Work on `Cc1ccc(NC(=O)CCNS(=O)(=O)c2cccs2)cc1F` yielded a survival of 63%. With `O=C(COc1ccccc1)Nc1c(Cl)ccc2nsnc12` the survival was 74%. `Oc1ccc(NCc2ccc(OCc3ccccc3)cc2)cc1` was tested, and the survival was 72%. Work on `CCOc1ccc(NC(=O)C2CCN(S(=O)(=O)c3ccc4c(c3)oc(=O)n4C)CC2)cc1` yielded a survival of 91%. For `C=CCc1cccc2cc(-c3nc4ccc(C)cc4[nH]3)c(=O)oc12`, the survival was 0% (active). Compound `COc1cccc(-c2cc(C(=O)Nc3cc(C)nn3-c3ccccc3)no2)c1` has a survival of 74%. `Cc1c(-c2cccc(NC(=O)Nc3ccccc3)c2)nc2ncccn12` was tested, and the survival was 76%. For `CCOc1ccc(NC(=O)c2c(NCc3cc(OC)c(OC)cc3OC)sc3c2CCCC3)cc1`, the survival was 74%. `CN(CCCN1C(=O)c2ccccc2C1=O)CCCN1C(=O)c2ccccc2C1=O` gave a survival of 93%. `COC(=O)c1sc(N2C(=O)c3oc4ccccc4c(=O)c3C2c2ccc(O)cc2)nc1C` (centres undefined) gave a survival of 121%. `CCOC(=O)c1c(S(=O)(=O)N2CCCC(C(=O)Nc3ccc(OCC)cc3)C2)c(C)n(C)c1C` (centres undefined) showed a survival of 99%. `CCOc1ccccc1NC(=O)c1c(NC(=O)c2cccc(C)c2)sc2c1CCC2` showed a survival of 74%. With `CCN(CCCNC(=O)CSc1cc(=O)n(CC)c2ccccc12)c1ccccc1` the survival was 53%. `CCOC(=O)c1c(NC(=O)C2c3ccccc3Oc3ccccc32)sc(C)c1CC` was tested, and the survival was 24% (active). `COc1ccc(-c2cc(C(F)(F)F)nc(SCC(=O)NCc3ccc(F)cc3)n2)cc1` showed a survival of 74%. For `CCN1CCN(c2c(S(=O)(=O)c3ccc(C)c(C)c3)cnc3cc(OC)c(OC)cc23)CC1`, the survival was 75%. Work on `COC(=O)C(C)Oc1ccc(N2C(=O)c3ccccc3C2=O)cc1` (centres undefined) yielded a survival of 75%. For `CCn1c(C(=O)N2CCC(C(=O)N3CCN(c4ccc(OC)cc4)CC3)CC2)cc2sccc21`, the survival was 49% (active). For `Cc1ccc(NC(=O)/C(C#N)=C/c2ccc(-c3ccc(Cl)c(C(=O)O)c3)o2)cc1C`, the survival was 70%. With `COc1cc2ccccc2cc1C(=O)Nc1cccc(-c2nc3cc(C)c(C)cc3o2)c1` the survival was 41% (active). In the case of `CCn1c(SC)nnc1C1CCCN1CC(=O)N1CCN(Cc2ccc3c(c2)OCO3)CC1` (centres undefined), the survival is reported as 79%. For `CCN(CC)C(=O)Cn1cc(SCC(=O)Nc2cccc(C)c2)c2ccccc21`, the survival was 69%. In the case of `COc1ccccc1-c1nc(SCC(=O)Nc2ccc(C)c(C)c2)n[nH]1`, the survival is reported as 43% (active). Compound `Cc1ccc(NC(=O)CC(C)S(=O)(=O)c2ccc3c(c2)NC(=O)CO3)cc1C` (centres undefined) has a survival of 85%. With `CCn1c(=O)cc(OCC(=O)N(C)c2cc(Cl)ccc2C)c2ccccc21` the survival was 55% (active). In the case of `CCNC(=O)c1c(NC(=O)c2nc(S(=O)(=O)CC)ncc2Cl)sc2c1CCCC2`, the survival is reported as 34% (active). `CCc1ccc(CNC(=O)c2cc(-c3ccc(Cl)s3)nc3ccccc23)cc1` showed a survival of 83%. In the case of `Cc1cc(O)c(C(=O)c2cnc3c(c2)COc2ccccc2-3)cc1Cl`, the survival is reported as 76%. `O=C(Nc1cccc(F)c1)C1CCN(c2nc3ccccc3nc2C(F)(F)F)CC1` showed a survival of 83%. In the case of `CN(c1ccc(O)cc1)c1nc(-c2cccs2)cs1`, the survival is reported as 1% (active). `Cc1nc2c3ccccc3nc(NNC(=O)CCC(=O)N3CCN(c4ccccc4F)CC3)n2n1` showed a survival of 79%. `COc1ccc(Cl)cc1C(=O)Nc1sc2c(c1C(=O)OC(C)C)CCCC2` was tested, and the survival was 61%. For `CCOc1ccc(CC(=O)Nc2c(C(=O)c3ccc(F)cc3)oc3ccccc23)cc1OCC`, the survival was 42% (active). With `COc1ccccc1NC(=O)c1cc(S(=O)(=O)N(C)C2CCCCC2)ccc1F` the survival was 85%.
